This is a sample that favours compounds with a hit; in the whole collection about 7.1% have one here.
ATXN viability: viability counter-screen for ATXN expression inhibitors; S2 cells (HEK-293 line with an ATXN2-luciferase reporter) viability, CellTiter-Fluor protease fluorescence, 24 h; Potency, µM (top dose mostly 56.7 µM), actives largely listed as cytotoxic; 400,000 compounds, 0.49% hits; AID 651635; also: potency is read from the fitted curve at half-maximal effect; nearly all actives have a fitted effect of over 40% in size
PINK1 expr mod: PINK1 expression modulation. Potency, µM (titrated, usually from 76.6 µM), for the others: at the highest dose activation (PINK1 increase), usual class: activators. 410,000 compounds, 0.2% hits. PINK1 immunofluorescence, high-content cytometry, 24 h; active = well fitted activation curve with a large enough effect; inconclusive = small, poorly fitted or top-dose-only effect; cell line not stated here; also: potency is read from the fitted curve at half-maximal effect; % of control where 0% means no effect; nearly all actives have a fitted effect of over 65% in size
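Fluorescence from anti-PINK1 antibody, together with nuclear and cell stains, was scanned on a laser-scanning cytometer. Before staining, stable-line cells were incubated 24 hours with compounds at 5 concentrations; primary antibody 12 h at 10 degrees C.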
SW480 rereplic: inducers of DNA re-replication in SW480 colon cancer cells; SW480 DNA re-replication, Hoechst DNA content imaging, 48 h; Potency, µM (doses to about 46.1 µM), for inactives: at the highest dose re-replication activation, hits mostly activators; 340,000 compounds, 1.8% hits; AID 624297; also: potency is read from the fitted curve at half-maximal effect; % of control where 0% means no effect; nearly all actives have a fitted effect of over 55% in size
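Quantitative HTS format with DMSO vehicle controls; 48 hr drug incubation at 37 C, then 40 min Hoechst staining and scanning imager measurement at 405 nm excitation.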
ATXN2 expr inh: inhibitors of ATXN2 expression. HEK-293 ATXN2-luciferase reporter, luminescence, 24 h. Potency, µM (highest dose often 57 µM), for inactives: at the highest dose activity change, negative = inhibition, hits mostly inhibitors. 360,000 compounds, 0.72% hits. AID 1745845; also: potency is read from the fitted curve at half-maximal effect; % is scaled to controls: 0 for no effect and ±100 for the full control effect; nearly all actives have a fitted effect of over 55% in size
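qHTS (up to 57 uM final) was run with 24 h compound exposure of reporter cells at 37 °C. Each well was multiplexed: SteadyGlo luminescence measured ATXN2-luciferase expression after a fluorogenic Gly-Phe-AFC viability readout (25 uM final).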
IL1B secr inh: inflammasome signaling inhibition, IL-1 beta readout | THP-1 LPS/ATP IL-1B secretion, AlphaLISA, 16 h; hits give low values | activity change, % at 57.5 µM | 360,000 compounds, 4.7% hits | AID 743279; in the data active = activity change below about -50%; inconclusive = mostly about -30% to -49%; also: % is scaled to controls: 0 for no effect and ±100 for the full control effect
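Secreted IL-1B measured by AlphaLISA bead assay after 16 h compound exposure of THP-1 cells; compounds (final up to 57.5 uM) added 1 h before LPS (250 ng/mL) and ATP (1.25 mM) stimulation; lower signal means less secretion.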
MCF10A rereplic: inducers of DNA re-replication in MCF 10A breast cells | MCF 10A DNA re-replication, Hoechst nuclear intensity, 48 h | Potency, µM (top dose mostly 46.1 µM), for inactives: top-dose activity, positive = re-replication, most hits filed as activators | 350,000 compounds, 2.9% hits | AID 624296; also: potency is read from the fitted curve at half-maximal effect; % of control where 0% means no effect; nearly all actives have a fitted effect of over 50% in size
The depositor's hits bear a star; [ ] = remark or other dose. Unless noted, calls follow the shape of the dose curve; as a rule, active = well fitted curve in the direction sought with a large enough effect; inconclusive = small, poorly fitted or top-dose-only effect, or another doubt; inactive = no such curve, though single readings can be large; an effect the other way counts as inactive or inconclusive.

Results for Cc1cc(/C=C/c2nc3ccccc3s2)ccc1N(C)C ?
PINK1 expr mod: 1%

Results for O=C(/C=C/c1ccc([N+](=O)[O-])cc1)OCC(=O)N1CCOCC1 ?
ATXN viability: inactive; PINK1 expr mod: -2%; SW480 rereplic: 1%; ATXN2 expr inh: -2%; IL1B secr inh: -1; MCF10A rereplic: 18µM*

What do the screens show for `CC(C)c1cccc(C(C)C)c1NS(=O)(=O)c1cccs1`?
ATXN viability: inactive; PINK1 expr mod: 1%; ATXN2 expr inh: -12%

How did Cn1c(C(=O)OCC(=O)NCc2ccc(F)cc2)cc2occc21 do in these assays?
ATXN viability: inactive; PINK1 expr mod: 7%; SW480 rereplic: -1%; ATXN2 expr inh: -15%; IL1B secr inh: 8; MCF10A rereplic: 2.9µM*

Results for O=C(c1cccnc1)C1CCCN(Cc2ccc3c(c2)CN(C(=O)c2ccc4[nH]ccc4c2)CCO3)C1 (centres undefined) ?
ATXN viability: inactive; PINK1 expr mod: 0%

How did Cc1sc2ncnc(NCc3ccccc3)c2c1C do in these assays?
ATXN viability: inactive; PINK1 expr mod: 5%; SW480 rereplic: 2%; ATXN2 expr inh: inconclusive; IL1B secr inh: -68*; MCF10A rereplic: 14%

What do the screens show for `Cc1cc(C)c2c(=O)cc(C(=O)Nc3sc4c(c3C#N)CCCC4)oc2c1`?
ATXN viability: inactive; PINK1 expr mod: 3%; ATXN2 expr inh: 16%

Results for COc1cc(C(=O)Nc2ccc3nc(N4CCN(C)CC4)cc(C)c3c2)cc(OC)c1OC ?
ATXN viability: inactive; PINK1 expr mod: 2%; SW480 rereplic: inconclusive; ATXN2 expr inh: 8%; IL1B secr inh: -5; MCF10A rereplic: 18%

How did Cc1ccc(NC(=O)COc2ccccc2CNC(C)(C)CC(C)(C)C)cc1 do in these assays?
ATXN viability: 22µM*; PINK1 expr mod: -3%; SW480 rereplic: 8%; ATXN2 expr inh: 25µM*; IL1B secr inh: -105*; MCF10A rereplic: 18%

Results for CCn1nc(NC(=O)COC)c2cc3cc(C)ccc3nc21 ?
PINK1 expr mod: 1%; SW480 rereplic: 23µM*; IL1B secr inh: -4; MCF10A rereplic: 2%

What do the screens show for `CCOC(=O)c1sc(NC(=O)c2cc(-c3ccc(F)cc3)on2)c(C(=O)OCC)c1C`?
ATXN viability: inactive; PINK1 expr mod: -1%; ATXN2 expr inh: 11%

Results for COc1ccc(-c2cc(-c3ccc(Cl)cc3)c(C#N)c(SCC(=O)O)n2)cc1 ?
ATXN viability: inactive; PINK1 expr mod: 2%; SW480 rereplic: -61%; ATXN2 expr inh: -12%; IL1B secr inh: -10; MCF10A rereplic: 16µM*

How did O=C(Nc1nc(-c2ccc(Cl)s2)cs1)c1ccco1 do in these assays?
ATXN viability: inactive; PINK1 expr mod: 6%; SW480 rereplic: 7%; ATXN2 expr inh: 18%; IL1B secr inh: -84*; MCF10A rereplic: inconclusive

Results for Cc1cc(C(=O)CN2C(=O)c3ccccc3S2(=O)=O)c(C)n1CC1CCCO1 (centres undefined) ?
ATXN viability: inconclusive; PINK1 expr mod: 0%; SW480 rereplic: -2%; ATXN2 expr inh: 0.5µM*; IL1B secr inh: 9; MCF10A rereplic: 0%

What do the screens show for `COc1cc(OC)c(NS(=O)(=O)c2cc(-c3cnc(C)o3)ccc2OC)cc1Cl`?
ATXN viability: inconclusive; PINK1 expr mod: 6%; ATXN2 expr inh: -10%

How did CC(C)CN(CCCNC(=O)c1cc(-c2ccc(Br)s2)nc2ccccc12)CC(C)C do in these assays?
ATXN viability: inactive; PINK1 expr mod: -1%; ATXN2 expr inh: -1%

What do the screens show for `Cc1cc(N2CCN(S(=O)(=O)c3ccc(Cl)cc3)CC2)c2ccccc2n1`?
ATXN viability: inconclusive; PINK1 expr mod: -7%[38.3 µM]; SW480 rereplic: -8%; ATXN2 expr inh: inconclusive; IL1B secr inh: -64*; MCF10A rereplic: -6%
